# Screens (PubChem BioAssay)
# TDP1 cell noCPT = qHTS for Inhibitors of human tyrosyl-DNA phosphodiesterase 1 (TDP1): qHTS in cells in absence of CPT | DT40 Tdp1-/- hTDP1 cells, no CPT, ATP luminescence, 48 h | Potency, µM (titrated, usually from 46.2 µM), actives largely listed as inhibitors | hit rate 15% among 420,000; also: nearly all actives have a fitted effect of over 55% in size
#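 Growth of hTDP1-complemented DT40 Tdp1-knockout cells is measured by ATP luminescence after at least 48 hr compound exposure at 37 °C, with DMSO substituting for the 20 nM CPT used in the parallel screen.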
# 12-LOX inh = ALOX12 (human) lipoxygenase inhibition; P18054; hit rate 1.1% among 580,000; Potency, µM (series often up to 108 µM), most hits filed as inhibitors; purified 12hLO, xylenol orange hydroperoxide absorbance
# Target sequence (P18054 whole entry, looked up): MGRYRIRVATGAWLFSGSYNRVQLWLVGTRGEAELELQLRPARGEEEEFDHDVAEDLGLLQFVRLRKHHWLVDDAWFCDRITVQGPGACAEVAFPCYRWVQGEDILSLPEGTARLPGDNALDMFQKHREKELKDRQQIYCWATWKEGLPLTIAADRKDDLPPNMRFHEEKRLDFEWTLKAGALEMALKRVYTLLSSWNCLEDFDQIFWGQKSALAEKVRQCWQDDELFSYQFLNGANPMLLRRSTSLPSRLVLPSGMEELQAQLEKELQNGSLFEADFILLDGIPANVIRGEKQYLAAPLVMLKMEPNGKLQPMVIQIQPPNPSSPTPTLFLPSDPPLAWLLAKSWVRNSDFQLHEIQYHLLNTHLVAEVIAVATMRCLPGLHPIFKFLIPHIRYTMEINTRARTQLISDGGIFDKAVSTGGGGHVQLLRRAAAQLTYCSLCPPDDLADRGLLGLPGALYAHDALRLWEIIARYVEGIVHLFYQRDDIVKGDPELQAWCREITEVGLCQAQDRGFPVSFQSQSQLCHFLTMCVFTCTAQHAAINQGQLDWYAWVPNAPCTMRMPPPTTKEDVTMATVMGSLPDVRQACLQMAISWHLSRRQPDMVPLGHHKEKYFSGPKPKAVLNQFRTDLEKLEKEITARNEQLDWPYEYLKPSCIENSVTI
#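 Hydroperoxide product was detected by ferrous iron/xylenol orange as the 573 to 405 nm absorbance ratio. Arachidonic acid at 40 uM (final) was turned over for 30 min at room temperature by 150 nM human 12hLO, pH 7.0 Hepes buffer, after 15 min compound preincubation.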
# IL1B secr inh = blocks inflammasome-driven IL-1 beta release; THP-1 LPS/ATP IL-1B secretion, AlphaLISA, 16 h; active compounds read low; activity change, % at 57.5 µM; hit rate 4.7% among 360,000; AID 743279; in the data active = activity change below about -50%; inconclusive = mostly about -30% to -49%
#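 Secreted IL-1B measured by AlphaLISA bead assay after 16 h compound exposure of THP-1 cells; compounds (final up to 57.5 uM) added 1 h before LPS (250 ng/mL) and ATP (1.25 mM) stimulation; lower signal means less secretion.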
# HT1080 IDH1KD tx = HT-1080 IDH1 knockdown cell toxicity (counter line); Potency, µM (top dose mostly 46.1 µM), hits mostly cytotoxic; AID 686971; hit rate 2% among 360,000; HT-1080 IDH1 knockdown viability, ATP luminescence, 48 h
#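 CellTiter-Glo luminescence after 48 h compound exposure at 37 degrees C of IDH1-knockdown HT-1080 cells in 5% FBS RPMI. %Activity scaled between DMSO wells and cell-free media wells, with curves fitted and assigned curve classes.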
# TDP1 cell CPT = DT40-hTDP1 cell growth loss with CPT. chicken DT40 Tdp1-/-;hTDP1 cells + 20 nM CPT, ATP luminescence, 48 h. Potency, µM (doses to about 46.2 µM), actives largely listed as inhibitors. hit rate 12% among 420,000; also: nearly all actives have a fitted effect of over 55% in size
#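 Chicken DT40 Tdp1-/- cells stably complemented with human TDP1 were seeded at 400 cells/well in medium containing 20 nM camptothecin, exposed to pin-transferred compounds, and grown at 37 °C for at least 48 hr. Viability was read as ATP luminescence.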
# HT1080NT lethal = kills 2HG-producing HT-1080-NT fibrosarcoma cells | Potency, µM (doses to about 46.1 µM), usual class: cytotoxic | HT-1080-NT fibrosarcoma viability, CellTiter-Glo ATP luminescence, 48 h | AID 686970 | hit rate 1.6% among 360,000;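 also: NT is the 2HG producing partner of a matched IDH1 knockdown line; nearly all actives have a fitted effect of over 55% in size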
#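 Luminescent CellTiter-Glo readout after 48 hours of compound exposure at 37 degrees C defined viability of HT-1080-NT cells. Activity was normalized to DMSO wells and cell-free media wells; concentration-response curves were fitted and assigned curve classes.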
# A number is an active result; - = inactive; ? = inconclusive; . = not tested or not shown; ! = not active in a repeat; [ ] = remark or other dose. The entries come from a sample that favours hits as a whole. Unless noted, calls follow the shape of the dose curve; as a rule, active = well fitted curve in the direction sought with a large enough effect; inconclusive = small, poorly fitted or top-dose-only effect, or another doubt; inactive = no such curve, though single readings can be large; an effect the other way counts as inactive or inconclusive.
SMILES,TDP1 cell noCPT,12-LOX inh,IL1B secr inh,HT1080 IDH1KD tx,TDP1 cell CPT,HT1080NT lethal
CSc1nnc(N2C(=O)C(O)=C(C(=O)c3ccco3)C2c2cccc(Cl)c2)s1 (configuration not stated),-,40µM,-,-,-,-
CN(C[C@H](c1ccccc1)N(C[C@H](Cc1ccccc1)N(CCc1ccccc1)N=O)N=O)N=O,?,-,-,-,18.4µM,-
CC(C)(C)c1ccc(OCC(O)CN2CCc3ccccc3C2)cc1 (configuration not stated),16.4µM,?,-,?,8.2µM,?
COc1ccccc1OCCNC(=O)CCC1CCN(C(=O)c2ccccc2F)CC1,.,-,.,.,.,.
Nc1ccccc1SCc1ccccc1Cl,-,?,-,-,-,-
Fc1ccccc1Oc1nc(-c2ccncc2)nc2ccccc12,16µM,-,-,-,?,-
Cc1ccc2nc(SCC(=O)Nc3cc(C(F)(F)F)ccc3N3CCOCC3)[nH]c2c1,0.82µM,-,-,1µM,0.82µM,?
Cc1ccn(CC(=O)NCCn2c(C)cnc2C2CC2)n1,.,-,.,.,.,.
CC1=C(C(=O)N2CCCCCC2)CC(CC(=O)NCCCN(C)C)C(=O)N1Cc1ccccc1 (configuration not stated),-,-,-,-,-,-
Nc1nc(Cl)cc(-c2ccccc2)n1,-,-,-50,-,-,-
COC(=O)c1c(NC(=O)CN2C(=O)NC3(CCc4ccccc4C3)C2=O)sc2c1CCCCC2 (configuration not stated),26µM,-,-,-,21µM,-
CC(=O)Nc1cccc(C(=O)/C=C/c2ccc(F)cc2)c1,4.61µM,-,-192.2,11.6µM,2.31µM,-
Cc1cc(/C=C(\C#N)C(=O)Nc2ccccc2)c(C)n1-c1ccc(F)cc1,-,-,.,.,-,.
CCN(CC)Cc1c(O)ccc2c1O/C(=C\C=C\c1ccccc1)C2=O,18µM,?,-,?,?,?
Cc1cn2nnc(C(=O)NCc3ccc(C(C)C)cc3)c2c(=O)[nH]1,.,-,.,.,.,.
CCCCN1C[C@H](Cc2ccccc2)[C@@H](CC(=O)NCc2ccc(OC)cc2)C1=O,22.4µM!,-,-,-,17.8µM,-
CCCc1noc(-c2ccn3c(CNC(=O)c4ccccc4Cl)nnc3c2)n1,.,40µM,.,.,.,.
COc1ccc(NC(=O)CC(C)n2cccn2)cc1Cl (configuration not stated),.,-,.,.,.,.
CN(C)CCCN(C(=O)COc1ccc(Cl)cc1)c1nc2ccc(F)cc2s1,-,?,-65,-,-,-
COCCCNC(=O)c1cc(Cc2ccccc2)sc1N,?,-,-,-,?,-
Fc1cccc(Cl)c1CNc1ccc(N2CCCC2)cc1,9.2µM,32µM,-,-,2.3µM,?
CCCCc1nc2ccccc2c(NC(=O)CNC(C)(C)C)c1CCC,?,?,-,-,?,-
CC(C)Oc1ccc(CN2CCC(CO)(Cc3ccccc3Cl)CC2)cc1CO,.,-,.,.,.,.
C/C(CC(C)C)=N\NC(=O)c1ccc(Cl)cc1,.,-,.,.,.,.
O=S(=O)(NC[C@H]1O[C@@H](CO)[C@@H](O)[C@H]1N1CCOCC1)c1ccccc1,.,-,.,.,.,.
SMILES,TDP1 cell noCPT,12-LOX inh,IL1B secr inh,HT1080 IDH1KD tx,TDP1 cell CPT,HT1080NT lethal
CC1=C[C@@H](CNC(=O)Nc2ccccc2)[C@H](C(C)C)C[C@H]1CC(=O)NCCN1CCOCC1,.,-,.,.,.,.
O=C(Nn1cc(C(=O)Nc2ccccc2F)c2ccccc2c1=O)c1cnccn1,?,-,-,?,?,-
CN(C(=O)CCc1ccco1)C1CCCC1,.,-,.,.,.,.
COc1ccc(-c2nnc(SCc3cc(=O)c4cc(C)cc(C)c4[nH]3)n2C)cc1,18µM,-,.,.,23µM,.
O=C(c1cc(-c2cccs2)[nH]n1)N1CCc2nc3cc[nH]n3c(=O)c2C1,.,-,.,.,.,.
CCOc1cccc(C(=O)Nc2ccc3oc(-c4ccc(C(C)(C)C)cc4)nc3c2)c1,2.9µM,-,.,.,?,.
N#CC1=C(N)Oc2c(oc(CO)cc2=O)C1c1ccccc1[N+](=O)[O-] (configuration not stated),-,16µM,.,-,-,-
COc1ccc(-c2csc(C(C)(O)c3cccc(OC)c3)n2)cc1 (configuration not stated),?,?,-,?,16µM,-
COc1ccc(/C=C/C(=O)c2cc(Cl)ccc2O)c(OC)c1,?,-,-99.6,-,?,-
Nc1nc(N2CCN(C/C=C/c3ccccc3)CC2)nc2ccccc12,?,?,-,?,21µM,?
COc1ccc(CCNC(=O)Cn2c(=O)n(-c3ccc(C)c(F)c3)c(=O)c3sccc32)cc1OC,15µM,-,-,-,9.2µM,-
